Two compounds from PubChem BioAssay AID2589 (National Center for Advancing Translational Sciences (NCATS), 2010) can be followed below.

Each structure is given as a SMILES string. The source made the active and inactive calls. The call rests on the fitted dose curve; in most records, active means well fitted curve in the direction sought with a large enough effect; inactive means no such curve, though single readings can be large or run the other way.

Chain of Lysosomal acid glucosylceramidase (Homo sapiens) (P04062 whole entry, looked up): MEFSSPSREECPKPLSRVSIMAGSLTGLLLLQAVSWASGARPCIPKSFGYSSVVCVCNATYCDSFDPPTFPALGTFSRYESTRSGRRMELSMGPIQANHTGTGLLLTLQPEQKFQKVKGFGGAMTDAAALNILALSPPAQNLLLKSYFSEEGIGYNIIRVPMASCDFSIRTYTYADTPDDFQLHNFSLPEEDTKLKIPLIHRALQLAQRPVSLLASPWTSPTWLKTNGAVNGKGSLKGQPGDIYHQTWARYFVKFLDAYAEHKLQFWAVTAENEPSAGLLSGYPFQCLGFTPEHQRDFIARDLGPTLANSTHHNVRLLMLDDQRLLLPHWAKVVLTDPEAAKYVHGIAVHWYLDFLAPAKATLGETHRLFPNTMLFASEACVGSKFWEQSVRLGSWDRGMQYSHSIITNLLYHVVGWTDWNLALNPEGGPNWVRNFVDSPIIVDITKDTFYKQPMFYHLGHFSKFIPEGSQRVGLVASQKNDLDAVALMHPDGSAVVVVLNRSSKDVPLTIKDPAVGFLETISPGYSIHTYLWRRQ

This assay concerns the target Lysosomal acid glucosylceramidase (Homo sapiens) (UniProt P04062). Put plainly: qHTS Assay for Inhibitors and Activators of N370S glucocerebrosidase as a Potential Chaperone Treatment of Gaucher Disease: Chaperone Activity in Non-Gauche Fibroblasts After Multi-day Incubation with Compound. The following applies: Wild-type fibroblasts, GC immunofluorescence, 5-day incubation. From the text: NIH Chemical Genomics Center [NCGC] NIH Molecular Libraries Probe Production Centers Network [MLPCN] MLPCN Grant: MH086442-01 Assay Submitter (PI): Wei Zheng Glucocerebrosidase (GC) catalyzes the hydrolysis of beta-glucocerebroside to glucose and ceramide in lysosomes. Mutations in the glucocerebrosidase gene result in Gaucher disease, an autosomal recessive lysosomal storage disorder. Many of the mutations encountered in patients with Gaucher disease are missense alterations that may cause misfolding, decreased stability and/or mistrafficking of this lysosomal protein. […] These inhibitors include iminosugar analogs and three non-iminosugar inhibitors identified from a previous HTS of 62,000 compounds with the wild type recombinant enzyme. However, the enhancement of enzyme activity by the chaperone action of an enzyme inhibitor must be balanced against the direct inhibition of the enzyme. An enzyme activator could also function as a chaperone by binding to the enzyme and helping to correct its misfolding and mistrafficking. […] This assay attempts to quantitate translocated glucocerebrosidase protein in patient-derived fibroblasts following extended compound incubation. […]
NCGC Assay Protocol Summary: 1. […] Visualized using a fluorescence microscope and the intensity of fluorescence in the selected areas were calculated. […]
A general note: qHTS replaces the single test concentration by a dilution series.
As for `S=C(NCCCc1cnc[nH]1)NCCCN(Cc1ccc(Cl)c(Cl)c1)c1ccc(Br)cn1`, the Potency was 708 nM (active).

As to `O=S(=O)(c1ccc2ccccc2c1)N1CCN(c2nc(-c3cccs3)nc3ccccc23)CC1`, the Potency is 1260 nM (active).
